Laboratory results: ChEMBL document CHEMBL4513146, “CO-ADD screening of Karazin Kharkiv National University (Ukraine) compounds”
Entries with a potency or affinity are not part of this list.

Tests used:
Staphylococcus aureus = details: Concentration 32 ug.mL-1;; ASSAY_TEST Inhibition of Bacterial Growth; detection method Absorption (OD600); MEDIA CAMHB; plate type 384well; NBS; CORNING #3640; time 18 hr
Escherichia coli = details: Concentration 32 ug.mL-1;; ASSAY_TEST Inhibition of Bacterial Growth; detection method Absorption (OD600); MEDIA CAMHB; plate type 384well; NBS; CORNING #3640; time 18 hr

SMILES | Inhibition (Staphylococcus aureus) [%] | Inhibition (Escherichia coli) [%]
Cc1ccc(-c2ccc3nnc(CCC(=O)NCc4cccc(Br)c4)n3n2)cc1 | 12.72 | -0.13
COc1ccccc1-n1ccn2c(SCc3ccccc3C)nnc2c1=O | 16.46 | -2.58
CCc1nnc2c(SCC(=O)Nc3cccc(OC)c3)nc3ccccc3n12 | 0.35 | -7.16
Cc1ccc(-c2cc3c4nnc(CCC(=O)NCc5ccc(C(F)(F)F)cc5)n4ccn3n2)cc1C | 3.78 | -2.88
Cc1cccc(NC(=O)Cn2nc3c4cc(-c5ccc(Cl)cc5)nn4ccn3c2=O)c1 | 3.19 | -7.53
COc1ccc(C)cc1NC(=O)CSc1nc2ccccc2n2cnnc12 | 16.59 | 4.56
CCCCn1c(=O)c2sccc2n2c(=O)n(CC(=O)N3CCC(Cc4ccccc4)CC3)nc12 | -14.82 | -3.89
O=c1c2sccc2n2c(SCc3cccc(C(F)(F)F)c3)nnc2n1Cc1cccs1 | 3.6 | -11.21
Cc1cc(C)c(NC(=O)Cn2nc3c(Sc4ccccc4)nccn3c2=O)c(C)c1 | 5.4 | -7.73
O=c1c2sccc2n2c(=O)n(Cc3c(F)cccc3Cl)nc2n1Cc1cccs1 | 6.51 | 0.39
CCc1nnc2ccc(S(=O)(=O)N(Cc3ccccc3)c3ccccc3)cn12 | 5.6 | -2.89
Cc1ccc(C)c(Cn2nc3c(=O)n(-c4ccc(C)c(C)c4)ccn3c2=O)c1 | 6.02 | -6.59
COC(=O)c1sccc1NC(=O)CSc1nc2ccccc2n2c(C)nnc12 | 17.15 | 5.14
O=C(CSc1nnc2c(=O)n(-c3ccc(Br)cc3)ccn12)Nc1cc(F)ccc1F | 11.71 | -2.54
CCc1ccccc1Sc1nccn2c(=O)n(CC(=O)N3CCN(c4ccccc4F)CC3)nc12 | -3.66 | -8.54
COc1ccc(OC)c(NC(=O)Cn2nc3c(SCc4ccc(Cl)cc4)nccn3c2=O)c1 | -7.47 | -4.33
COc1ccc(N(Cc2cccc(F)c2)S(=O)(=O)c2ccc3nnc(C)n3c2)cc1 | -0.61 | -14.24
COC(=O)c1ccc(NC(=O)Cn2nc3c(N4CCOCC4)nccn3c2=O)cc1 | 12.61 | 0.79
Cc1ccccc1Oc1nccn2c(=O)n(CC(=O)Nc3cc(Cl)ccc3Cl)nc12 | 0.32 | -4.76
CC(C)CCn1c(=O)c2ccc(C(=O)NC3CCCC3)cc2n2c(=O)n(CC#N)nc12 | 11.46 | 0.05
O=c1n(Cc2nc(-c3ccc(Br)cc3)no2)nc2ccc(-c3ccccc3)nn12 | 5.03 | -5.77
Cc1cccc(NC(=O)Cn2nc3ccc(-c4ccc(Cl)cc4)nn3c2=O)c1C | 5.25 | -5.96
O=c1c2nn(Cc3ccccc3Cl)c(=O)n2ccn1-c1ccccc1 | -1.67 | -5.84
CCOC(=O)N1CCN(C(=O)CCc2nnc3c4cc(-c5ccccc5)nn4ccn23)CC1 | 4.14 | -0.18

SMILES | Inhibition (Staphylococcus aureus) [%] | Inhibition (Escherichia coli) [%]
COc1ccccc1Cn1c(=O)c2sccc2n2c(=O)n(Cc3cccc(Br)c3)nc12 | -9.99 | -1.02
CCc1nnc2c(=O)n(CC(=O)Nc3cccc(C#N)c3)c3ccccc3n12 | 13.48 | 1.69
O=C(CSc1nnc2c(=O)n(Cc3ccc(F)cc3)ccn12)NCC1CCCO1 (configuration not stated) | 8.21 | -3.13
CCOc1ccc(-n2ccn3c(SCC(=O)c4c(C)[nH]c5ccccc45)nnc3c2=O)cc1 | -0.13 | -15.25
Cc1cc(C)cc(N(Cc2cccc(F)c2)S(=O)(=O)c2cccn3c(C)nnc23)c1 | 2.22 | -5.24
O=C(Cn1nc2nc(Nc3ccc(F)cc3)ccn2c1=O)N1CCOCC1 | 9.39 | -3.26
COc1ccc(Cl)cc1NC(=O)CSc1nnc2c(=O)n(-c3ccc(C)c(C)c3)ccn12 | 15.8 | -1.54
Cc1ccc(F)cc1NC(=O)CSc1nc2ccccc2n2c(C(C)C)nnc12 | 9.29 | -3.01
COc1cccc(-n2ccn3c(SCC(=O)NC(C)C)nnc3c2=O)c1 | 11 | -7.26
COc1ccc(NC(=O)Cn2nc3c(Oc4ccccc4)nccn3c2=O)cc1OC | 1.69 | -7.24
CCc1cccc(NC(=O)Cn2nc3ccc(SC(C)(C)C)nn3c2=O)c1 | 9.57 | -1.32
O=C(CSc1nc2ccccc2n2cnnc12)Nc1cccc(Br)c1 | -6.77 | -14.46
O=C(CCc1nnc2c3cc(-c4ccc(F)cc4)nn3ccn12)NCc1ccccc1Cl | -0.61 | -10.24
CSc1cccc(NC(=O)Cn2nc3c(Oc4cc(C)cc(C)c4)nccn3c2=O)c1 | 3.38 | -5.29
COc1ccc(CNC(=O)CCc2nnc3c(N4CCCCC4)nc4ccccc4n23)cc1OC | 16.6 | 2.89
Cc1cc(C)c(NC(=O)CSc2nnc3ccc(C(=O)Nc4cccc(F)c4)cn23)c(C)c1 | 12.67 | 2.09
O=C(Cn1nc2c3cc(-c4ccc(F)cc4)nn3ccn2c1=O)Nc1ccc(Br)cc1 | -9.12 | -9.31
Cc1cccc(CN(c2cccc(Cl)c2)S(=O)(=O)c2cccn3c(C)nnc23)c1 | 9.05 | -5.75
Cc1ccc(Oc2nccn3c(=O)n(CC(=O)Nc4cccc(Cl)c4)nc23)cc1 | -3.9 | -9.06
N#Cc1cccc(NC(=O)Cn2nc3c4cc(-c5ccc(Cl)cc5)nn4ccn3c2=O)c1 | 2.28 | -5.31
Cc1nnc2c(SCC(=O)N3CCN(c4ccc(F)cc4)CC3)nc3ccccc3n12 | 9.13 | 7.96
COc1ccc(N(Cc2cccc(Cl)c2)S(=O)(=O)c2ccc3nnc(C)n3c2)cc1 | 13.9 | 0.81
CC(C)(C)OC(=O)N1CCC(NC(=O)CCc2nnc3ccc(-c4ccccc4)nn23)CC1 | 1.31 | -5.19
Cc1ccc(NC(=O)CSc2nc3ccccc3n3c(C(C)C)nnc23)cc1Cl | -8.33 | -6.42

SMILES | Inhibition (Staphylococcus aureus) [%] | Inhibition (Escherichia coli) [%]
Cc1ccc(CNC(=O)Cn2nc3c(N4CCN(c5ccccc5C)CC4)nccn3c2=O)cc1 | 4.45 | -8.18
O=C(Cn1nc2ccc(SCc3ccc(Cl)cc3)nn2c1=O)Nc1ccc2c(c1)CCC2 | 2.54 | -5.73
Cc1cccc(NC(=O)c2ccc3nnc(SCC(=O)Nc4ccc(Br)cc4)n3c2)c1 | 11.58 | 0.25
O=S(=O)(c1cccn2cnnc12)N(Cc1ccccc1F)c1ccc(F)c(F)c1 | -22.58 | 5.15
COc1cc(NC(=O)CSc2nnc3c(=O)n(-c4ccc(C)c(C)c4)ccn23)cc(OC)c1 | 3.54 | -13.82
Cc1oc(-c2ccccc2)nc1CSc1nc2ccccc2n2c(C)nnc12 | 4.04 | 4.8
COc1ccc(-c2cc3c4nn(CC(=O)Nc5cc(OC)ccc5OC)c(=O)n4ccn3n2)cc1 | 5.8 | 4.02
COC(=O)c1ccc(NC(=O)Cn2nc3c4cc(-c5ccc(F)cc5)nn4ccn3c2=O)cc1 | -6.17 | 3.19
CCc1ccc(NC(=O)Cn2nc3c4cc(-c5ccc(Cl)cc5)nn4ccn3c2=O)cc1 | 10.21 | 3.59
O=C(Cn1nc2c(N3CCOCC3)nccn2c1=O)Nc1ccc(Br)cc1F | 13.39 | 2.9
COc1ccccc1Cn1c(=O)c2sccc2n2c(=O)n(Cc3c(F)cccc3Cl)nc12 | 3.95 | 0.18
Cc1ccc(-n2ccn3c(=O)n(Cc4ccc(F)cc4)nc3c2=O)cc1C | 10.94 | -2.15
CCCn1c(=O)c2sccc2n2c(=O)n(CC(=O)c3cccc(OC)c3)nc12 | 2.99 | -2.97
CCOc1ccc(-n2ccn3c(=O)n(CC(=O)Nc4ccc(Br)cc4)nc3c2=O)cc1 | -12.91 | -1.87
Cc1ccc(NC(=O)CSc2nnc3c4cc(-c5ccccc5)nn4ccn23)c(C)c1 | -9.27 | -11.37
CCc1cccc(NC(=O)Cn2nc3c(Sc4ccc(C)cc4C)nccn3c2=O)c1 | -6.82 | -19.78
CCCn1c(=O)c2sccc2n2c(CCC(=O)NC(C)C34CC5CC(CC(C5)C3)C4)nnc12 (configuration not stated) | -5.57 | -7.36
O=C(Cn1nc2c3cc(-c4ccc(Cl)cc4)nn3ccn2c1=O)Nc1ccc2c(c1)OCO2 | 8.69 | 2.9
CCCCOc1ccc(-c2cc3c4nnc(SCC(=O)Nc5ccc(C)c(F)c5)n4ccn3n2)cc1 | 5.13 | -2.67
Cc1ccc(NC(=O)CSc2nnc3n(CC4CCCO4)c(=O)c4sccc4n23)cc1F (configuration not stated) | 4.36 | -6.16
COc1ccc(NC(=O)c2ccc3nn(CC(=O)Nc4cccc(OC)c4)c(=O)n3c2)cc1 | 15.63 | 0.97
Cc1cc(C)cc(Oc2nccn3c(=O)n(CC(=O)Nc4ccc(Cl)cc4F)nc23)c1 | 18.94 | 4.01
O=C(Cn1nc2c(SCc3ccccc3)nccn2c1=O)NC1CCCC1 | -2.71 | 0.2
